Bioassay records from PubChem BioAssay.
Shown are actives, neighbours in structure and some others; about 3.2% of the full set was active somewhere.
aDG glyco act – alpha-DG glycosylation activation; Pro5-aDG cells, alpha-DG glycosylation AlphaScreen (IIH6); 0% Pro5, 100% B10-LARGE cell signal; 0.22% of 360,000 active; activation, % at 10 µM;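 active means activation of at least 8% versus controls, or a plate z-score of at least 8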;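 further: Pro5 are CHO cells carrying HIG-tagged alpha-DG that lacks glycosylation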
PfG6PD inh – PfG6PD (Plasmodium falciparum) enzyme inhibition; inhibition, % at 20 µM; PfGluPho enzyme, NADPH resazurin-diaphorase fluorescence; 0.78% of 350,000 active; AID 504690;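 active means inhibition reaching at least a set limit at 20 µM in the primary screen, cut at about 59% in these data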;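 further: 0% = DMSO wells with substrate and 100% = DMSO wells lacking glucose-6-phosphate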
Cardio protect – myocardial damage modulation in H9c2 cells; H9c2 cardiomyocytes, H2O2 injury protection, ATPLite, 2 h; protection from H2O2 cell death, % at 20 µM; 0.63% of 360,000 active;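 active means compounds giving at least 50% protection of heart cells from peroxide-induced death in the single-dose screen, raw or plate-pattern-corrected value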;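 further: 0% = DMSO wells with peroxide and 100% = DMSO wells without peroxide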
CRFBP-R2 block – blocks CRF-induced signaling of the CRF-BP/CRF-R2 complex; 0.59% of 350,000 active; inhibition, % at 11.8 µM; HEK293 CRF-R2/CRF-BP, CRF-induced calcium fluorescence;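 active means inhibition of the ligand-induced calcium signal above about 50% at the single tested concentration, limit read from the data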
FAS-TE inh – FAS thioesterase (human) inhibition. inhibition, % at 15 µM. P49327. 0.67% of 360,000 active. recombinant FAS-TE, OMFH fluorogenic substrate, fluorescence endpoint;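 active means compounds whose normalised, plate-corrected inhibition of enzyme fluorescence in the single-dose primary screen is 50% or more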;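 further: 0% = DMSO with enzyme and 100% = substrate without enzyme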
CRFBP-R2 agonist – CRF-BP/CRF-R2 complex agonism | activation, % at 13.2 µM | AID 588473 | HEK293 CRF-R2/CRF-BP, calcium dye fluorescence (FLIPR); percent of saturating CRF peptide response | 0.46% of 350,000 active;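 active means activation of at least 50%, plus an integration ratio under a set limit after plate pattern correction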;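 further: plate controls were neutral control wells without compound for no effect and CRF at EC100 for full effect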
PfG6PD confirm – PfG6PD inhibition, single-dose confirmed; shares compounds with PfG6PD inh; recombinant PfGluPho, NADPH-diaphorase-resazurin fluorescence; inhibition, % at 20 µM; 34% of 2,400 active; AID 504753;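 active means inhibition of at least 50% at 20 µM in any single replicate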;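 further: 0% = DMSO with substrate and 100% = DMSO lacking glucose-6-phosphate substrate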
Diaph ctr 10uM – counter-screen for P. falciparum G6PD inhibitors: diaphorase inhibitors, oxidizers. diaphorase-coupled resazurin reduction, fluorescence, NADPH 10 uM. inhibition, % at 20 µM. 39% of 820 active. shares compounds with PfG6PD inh;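 active means average inhibition reaching 50% or more with the compound at 20 µM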;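 further: resorufin red fluorescence formed as diaphorase reduces resazurin using NADPH; 0% = DMSO with enzyme and 100% = DMSO without enzyme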
Diaph ctr 30uM – inhibits diaphorase or oxidizes, flagging false PfG6PD hits; Diaphorase/resazurin coupled assay, resorufin fluorescence, 30 uM NADPH; 29% of 820 active; inhibition, % at 20 µM; shares compounds with PfG6PD inh;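 active means inhibition averaging 50% or more, tested at 20 µM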;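 further: 0% = DMSO with enzyme and 100% = DMSO wells lacking diaphorase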
* hit, by the source's call; . = not tested or not shown.

SMILES | aDG glyco act | PfG6PD inh | Cardio protect | CRFBP-R2 block | FAS-TE inh | CRFBP-R2 agonist | PfG6PD confirm | others
Oc1ccc(N2CCN(Cc3cc4c(cc3Br)OCCO4)CC2)cc1 | 0 | 74* | -5 | -12 | 7 | -1 | 6
CCOC(=O)c1cc2c(=O)n3cccc(C)c3nc2n(Cc2ccco2)c1=NC(=O)c1cccnc1 | 0 | 60* | 13 | -7 | 0 | 18 | -1
Cc1cc(NC(=O)CS(=O)(=O)c2ccc(Cl)cc2)no1 | 0 | -28 | 1 | -2 | -5 | -1 | .
Cc1nc2c(ccc3nc(NC(=O)c4ccc5c(c4)OCCO5)sc32)s1 | 0 | 55 | -21 | -7 | 9 | 0 | .
Nc1cc2nc[nH]c2cc1N | 0 | 60* | -1 | -29 | -4 | 8 | -10
O=C(Nc1nnc(C(F)(F)F)s1)c1ccc(Br)s1 | 0 | 85* | -28 | 54* | -3 | 98* | 72* | Diaph ctr 10uM=65*;Diaph ctr 30uM=52*
Cc1ccc(-c2csc(NC(=O)c3ccccc3F)c2C(=O)O)cc1 | 0 | 73* | -2 | 45 | -5 | 0 | 51* | Diaph ctr 10uM=36;Diaph ctr 30uM=40
O=c1ccn(-c2cccc(C(F)(F)F)c2)nc1-c1ccn(-c2ccccc2)n1 | 0 | 91* | 6 | -2 | 4 | -3 | 73* | Diaph ctr 10uM=66*;Diaph ctr 30uM=55*
COc1ccc2cc(CN(Cc3ccco3)C(=S)NCC3CCCO3)c(=O)[nH]c2c1 (stereo unspecified) | 0 | 67* | 1 | -20 | 1 | 2 | 14
COc1cc(-c2c(-c3cc(OC)c(OC)c(OC)c3)noc2C)ccc1F | . | 63* | . | 0 | . | 2 | 14
CCC1(CC)Cc2ccccc2-c2nc(NN)[nH]c(=O)c21 | 0 | 76* | 3 | 1 | -3 | -2 | 31
CC[n+]1c(/C=C(\C)OC)sc2ccccc21 | 1 | 17 | -10 | -44 | -8 | -1 | .
O=c1c2ccc(F)cc2sn1-c1ccccc1 | 0 | 128* | -29 | 15 | -7 | 23 | 106* | Diaph ctr 10uM=-25;Diaph ctr 30uM=3
C[C@H](CO)N1C[C@H](C)[C@@H](CN(C)C(=O)Nc2ccc(C(F)(F)F)cc2)Oc2c(cccc2N(C)C)C1=O | 0 | 82* | -3 | 2 | 8 | -4 | 64* | Diaph ctr 10uM=54*;Diaph ctr 30uM=48
CN(C)CCCOC(=O)COc1ccc(Br)cc1 | 0 | -4 | -3 | 4 | -2 | -3 | .
Cc1nc(COC(=O)c2cc(O)c3ccccc3c2O)cs1 | 0 | 92* | -18 | -9 | 14 | 0 | 55* | Diaph ctr 10uM=-11;Diaph ctr 30uM=-3
COc1ccc(NS(=O)(=O)c2cccs2)cc1S(=O)(=O)N1CCOCC1 | 0 | -4 | 4 | -15 | -6 | 3 | .
CCOc1ccc(Cl)cc1/C=N/NC(N)=O | 0 | 79* | 5 | 3 | -5 | -1 | 53* | Diaph ctr 10uM=47;Diaph ctr 30uM=38
CC(=O)Nc1ccc(S(=O)(=O)N(C)C2CCN(C)CC2)cc1 | 0 | -1 | -1 | 3 | -7 | 2 | .
O=C(Nc1nnc(S(=O)(=O)N2CCCCCC2)s1)c1ccc(Cl)cc1 | 0 | 80* | -13 | 16 | 3 | 17 | 20
CC(C)CN(C(=O)CN(C)C(=O)c1ccco1)c1c(N)n(CC(C)C)c(=O)[nH]c1=O | 0 | -5 | -2 | -2 | -5 | 0 | .
CC(=O)c1ccc(Nc2ccc(-c3ccccc3F)nn2)cc1 | 2 | 79* | -13 | 36 | 6 | -1 | 36
O=C(COc1ccc(Br)cc1)N(Cc1ccco1)C1CCS(=O)(=O)C1 (stereo unspecified) | 0 | -10 | 1 | -6 | 2 | -1 | .
O=C(c1cc(COc2ccc3ncccc3c2)on1)N1CCCC(O)C1 (stereo unspecified) | 1 | -4 | -8 | 1 | -1 | 4 | .
O=S(=O)(Nc1cccc2cccnc12)c1ccccc1 | 0 | 96* | 19 | 28 | 6 | 0 | 52* | Diaph ctr 10uM=61*;Diaph ctr 30uM=40
SMILES | aDG glyco act | PfG6PD inh | Cardio protect | CRFBP-R2 block | FAS-TE inh | CRFBP-R2 agonist | PfG6PD confirm | others
Cc1ccc2nc(-c3ccc(NC(=S)NC4CC(C)(C)NC(C)(C)C4)cc3)sc2c1 | -1 | 93* | -15 | -8 | -51 | 0 | 111* | Diaph ctr 10uM=-16;Diaph ctr 30uM=-1
Cc1ccc(C)n1-c1ccc(N(C)C)cc1 | 0 | 63* | -21 | -1 | 2 | 1 | 0
O=C(Nc1nnc(S(=O)(=O)N2CCCC2)s1)c1cccc([N+](=O)[O-])c1 | -1 | 97* | -7 | 24 | 13 | 0 | 77* | Diaph ctr 10uM=50*;Diaph ctr 30uM=49
CSc1nc(=NC(C)=O)ss1 | 0 | 68* | -7 | 8 | -4 | 0 | 38
CN1CCN(C(c2ccc(F)cc2)c2ccc3cccnc3c2O)CC1 (stereo unspecified) | 0 | -11 | 18 | 10 | -8 | 0 | .
CCc1nn(CC(=O)NCc2cccnc2)c(=O)c2cc3occc3n12 | 1 | -12 | 3 | -3 | -7 | -1 | .
O=C(Oc1ccc(C(=S)N2CCOCC2)cc1Br)c1cc(Cl)ccc1Cl | 0 | -6 | -1 | 8 | 25 | 0 | .
Oc1c(I)cc(I)c2cccnc12 | 0 | 65* | 38 | -25 | 8 | 1 | 5
S=c1[nH]nc(-c2ccc3ccccc3n2)n1-c1ccccc1Cl | 0 | 63* | 5 | -7 | -5 | -2 | 48
CCOC(=O)c1nc(Nc2cc(C)cc(C)c2)c2ccccc2n1 | 0 | 23 | 14 | -19 | 11 | -3 | .
COc1ccc2c(c1)-c1ccccc1S(=O)(=O)N2C | 0 | 60* | -2 | -5 | 1 | 0 | 30
Cc1nc2ccc(NC3=NCCCCC3)cc2s1 | 0 | 64* | -1 | 3 | -11 | 3 | 38
Cc1ccc(C(=O)O)cc1NC(=O)CSc1ncnc2sc3c(c12)CCC3 | 0 | -9 | 3 | -2 | -1 | 1 | .
COc1ccc(CC(=O)N2CCN(c3ccccc3F)CC2)cc1OC | 0 | 1 | -6 | 10 | -2 | 1 | .
O=C(COc1ccc(F)cc1)Nc1cc(Cl)ccc1-n1cncn1 | 0 | 23 | -2 | -1 | 2 | -1 | .
CC1CCCC2(C1)NC(=S)c1c(sc3c1CCCC3)N2 (stereo unspecified) | 0 | 64* | 0 | -12 | -10 | 0 | 11
